Compound activity (PubChem BioAssay)
Most compounds without a hit are left out; they make up all but 3.5% or so of the library.
Mtb betalactam: beta-lactam sensitization of Mtb H37Rv, H37Rv; M. tuberculosis H37Rv growth with meropenem, percent inhibition; inhibition, % at 25 µM; hit rate 0.27% among 330,000; call rule not given here;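 note: growth measured after seven days incubation then overnight dye step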
Rv3671c inh: Rv3671c serine protease inhibitors, primary screen, biochemical, fluorescence polarization, M. tuberculosis H37Rv. AID 2606, 2010. hit rate 0.048% among 320,000. P9WHR9. inhibition, % at 5.96 µM; in the data active = inhibition above about 38%;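 note: extracellular domain of Rv3671c used as enzyme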
FBA Mtb inh: Mtb FBA enzyme inhibitors, primary screen, biochemical, fluorescence, strain H37Rv; Fructose-bisphosphate aldolase (Mycobacterium tuberculosis (strain ATCC 25618 / H37Rv)), …; purified M. tuberculosis FBA, fluorescence read-out; inhibition, % at 1 µM; hit rate 2.3% among 360,000; AID 588726, 2011; in the data active = inhibition above about 27%
GDH-TPI counter: GDH-TPI coupling enzyme inhibitors, primary screen, artefact control for M. tuberculosis FBA inhibitor project, biochemical, absorbance, full deck | inhibition, % at 4.8 µM | hit rate 1.2% among 360,000 | GDH-TPI coupled enzyme counterscreen, NADH absorbance; in the data active = inhibition above about 30%
UGM FP inh: M. tuberculosis UGM enzyme inhibitors, primary screen, biochemical, fluorescence polarization, single point; inhibition, % at 10 µM; AID 504406, 2011; purified UGM, fluorescence polarization probe displacement; UDP-galactopyranose mutase (Mycobacterium tuberculosis (strain ATCC 25618 / H37Rv)), …; hit rate 0.06% among 320,000; in the data active = inhibition above about 10%, passing the limit was not always enough; inconclusive = no clear call, values can overlap the other calls
Target sequence (P9WIQ1 whole entry, looked up): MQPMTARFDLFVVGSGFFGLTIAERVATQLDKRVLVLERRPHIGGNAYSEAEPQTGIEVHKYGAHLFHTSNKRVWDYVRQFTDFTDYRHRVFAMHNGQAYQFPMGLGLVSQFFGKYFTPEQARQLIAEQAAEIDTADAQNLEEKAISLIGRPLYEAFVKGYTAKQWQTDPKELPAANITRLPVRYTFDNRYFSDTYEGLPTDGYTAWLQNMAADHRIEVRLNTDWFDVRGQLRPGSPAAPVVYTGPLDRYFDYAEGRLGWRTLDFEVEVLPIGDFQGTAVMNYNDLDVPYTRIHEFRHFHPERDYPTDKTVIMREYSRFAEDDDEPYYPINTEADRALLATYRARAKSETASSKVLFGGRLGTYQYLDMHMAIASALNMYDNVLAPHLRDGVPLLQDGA
Hits are given with their value; i = inactive; ? = inconclusive; nt = not tested or not shown; + = active, no number.

SMILES | Mtb betalactam | Rv3671c inh | FBA Mtb inh | GDH-TPI counter | UGM FP inh
O=C(c1cc2c(s1)-c1ccccc1OC2)N1CCN(c2ccccc2)CC1 | i | i | i | i | i
COc1ccc2oc(=Nc3cc(F)ccc3F)c(C(N)=O)cc2c1 | i | i | i | i | i
O=C(O)c1ccc(N/N=C/C(Br)=C/c2ccccc2)cc1 | i | i | i | 66 | i
O=C(O)c1ccc(N/N=C/c2ccc(F)c(F)c2)cc1 | i | i | i | 58.3 | i
C#CC(C)(CC)NC(=O)c1cc2nc(C3CC3)cc(C(F)(F)F)n2n1 (stereo not drawn) | i | i | i | i | i
COc1ccc2c(CC(=O)N[C@@H](Cc3ccccc3)C(=O)O)cc(=O)oc2c1C | i | nt | 148.7 | i | i
O=C(Cc1ccc([N+](=O)[O-])cc1)c1ccc(O)cc1O | i | i | i | 50.6 | i
CCc1cc(=O)oc2c(C)c(OCC(=O)N3CCCc4ccccc43)ccc12 | i | i | i | i | i
Clc1ccc(-c2ccnc3nc(N4CCOCC4)nn23)c(Cl)c1 | nt | nt | i | i | nt
C=CCn1c(SCC(=O)c2ccc(NS(=O)(=O)c3ccccc3)cc2)nnc1-c1cccs1 | i | i | i | 35.2 | i
Cn1cc(/C=N/NC(=O)c2cccc([N+](=O)[O-])c2)c2ccccc21 | i | i | i | 37 | i
C=CCC[C@H](Cc1ccc(F)cc1)C(=O)OC[C@@H](NC(=O)[C@H](CC=C)CC(=O)NCCO)c1ccccc1 | i | i | i | i | i
Cc1nc2scc(C)n2c(=O)c1S(=O)(=O)N1CCN(c2ccccc2)CC1 | i | i | i | i | i
CC12CCCC(=O)C1CCC(=Cc1ccco1)C2=O (stereo not drawn) | nt | nt | i | 31.6 | nt
CC(C)Oc1cccc(C(=O)C2CCCN(C(=O)c3ccccn3)C2)c1 (stereo not drawn) | i | i | i | i | i
CN(C)c1oc(-c2ccccc2Cl)nc1C#N | i | i | i | i | i
O=C(C(=O)c1ccc(O)c(O)c1)c1ccc(O)c(O)c1 | nt | nt | i | 78.4 | nt
Cc1ccnc(NC(=O)c2ccc3c(c2)C(=O)N(CCC(C)C)C3=O)c1 | i | i | i | i | i
O=C(CN1CCN(c2ccccn2)CC1)Nc1cccc(Br)c1 | i | i | i | i | i
C=CCn1c(O)c(N=NC(=O)CNC(=O)/C=C/c2ccc(OC)cc2)c2ccccc21 | i | i | i | 37.5 | i
COc1cc(/C=N/NC(=O)C(=O)NCc2cccnc2)ccc1O | i | i | i | 34.5 | i
COc1ccc2c(c1)CC/C(=C\c1ccc(OC)c(Cn3cccn3)c1)C2=O | i | i | i | 38 | i
CN(C(=O)COC(=O)c1ccccc1NCc1ccco1)c1c(N)n(Cc2ccccc2)c(=O)[nH]c1=O | i | i | 114.7 | i | i
Nc1[nH]c(N=NC(=O)c2ccc(F)cc2)c2ccccc12 | i | i | i | 33 | i
COc1cccc(N2CCN(C(=O)c3cc4c(OC)c(OC)c(OC)cc4[nH]3)CC2)c1 | i | i | i | i | i
SMILES | Mtb betalactam | Rv3671c inh | FBA Mtb inh | GDH-TPI counter | UGM FP inh
Cc1cc(C[n+]2ccsc2N)c2ncccc2c1 | i | i | i | i | i
C=CCc1cc(C)ccc1OCCOCCn1ccnc1 | i | i | i | i | i
CCc1nc(N2CCOCC2)c(C#N)c2c1COC(C)(C)C2 | i | i | 46.3 | i | i
COc1ccc(/C=C2\SC(=O)N(CCNC(=O)C3=COCCO3)C2=O)cc1 | i | i | i | 31 | i
CNc1ccc(Cl)cc1C(N)=O | i | i | 113.2 | i | i
CC(C)CC1c2[nH]c3ccccc3c2CCN1CCCn1cccn1 (stereo not drawn) | i | i | i | i | i
COC(=O)c1c(C#N)c(N)nc2c1CCC2 | i | i | 130.1 | i | i
COc1ccc(C2CC(c3cccc(Cl)c3)=NN2c2ccc(S(N)(=O)=O)cc2)cc1 (stereo not drawn) | nt | nt | 141 | i | nt
Cc1nc(NC(=O)COC(=O)CCc2ccccc2)c(Cl)cc1Cl | i | i | i | i | i
COc1ccc2oc(C(=O)OCC(=O)N3CCN(c4ccccc4)CC3)c(C)c2c1 | i | i | i | i | i
COC(=O)c1c(C(=O)OC)c2c(-c3ccccc3)cc3cccc1n32 | nt | nt | 121 | i | nt
O=c1cc(CN2CCN(S(=O)(=O)c3cccc(Cl)c3)CC2)c2ccc(O)cc2o1 | i | i | 118.2 | i | i
CCO[C@H]1OC(C(=O)O)=C[C@@H](c2ccccc2)[C@@H]1CCCO | i | i | i | i | i
C/C(=N\NC(=O)c1cccc(S(=O)(=O)N2CCOCC2)c1)c1cc2ccccc2o1 | i | i | i | 52.5 | i
COc1ccc(C(=O)c2ccc(N(C)C)cc2)c(OC)c1 | i | i | i | 30.9 | i
CCN(CC)c1ccc(/C=N/N2CCOCC2)cc1 | i | i | i | 43 | i
Cc1noc(/C=C/c2ccccn2)c1[N+](=O)[O-] | i | i | i | 36.4 | i
Cc1cc(=O)oc2c3c(cc(OCC(=O)N4CCC[C@H]4C(=O)O)c12)OC(C)(C)CC3 | i | i | + | i | i
CC1(C)CC(=O)C=C(c2cccc3c2sc2ccccc23)C1 | i | i | i | i | i
CN1CCN(CCCCOc2ccc(Br)cc2)CC1 | i | i | i | i | i
CCCc1cc(=O)oc2c(C)c(OCC(=O)N3CCC(C(N)=O)CC3)ccc12 | i | i | i | i | i
COc1cc(/C=N/NC(=O)c2cc(-c3c(C)nn(-c4ccccc4)c3C)n[nH]2)ccc1O | i | i | i | 33 | i
COc1ccc(-c2cc(C(F)(F)F)nc(S(C)(=O)=O)n2)cc1 | i | i | i | 39 | i
Nc1n[nH]c(CO)n1 | i | nt | i | i | i
Cc1ccc(C(=O)Cc2ccccc2)c(O)c1 | nt | nt | i | i | nt
CCCNC(=O)c1c(C)cc(=O)oc1C | i | i | i | 47.2 | i
O=C(c1cc(N2CCOCC2)c(F)cc1[N+](=O)[O-])N1CCOCC1 | i | i | 51 | i | i
COc1ccc(OC)c(/C=N/NC(=O)CNC(=O)c2cccc3ccccc23)c1 | i | i | 145.2 | i | i
